Broadly, the AC50 is the midpoint of the concentration-response curve, whichever way the signal moves.

Consider 40 compounds from PubChem BioAssay (EPA / NIEHS).

The source made the active and inactive calls. How the source made its calls: active means hit-call score of the fitted dose curve at least 0.9, where 1 is the maximum; inactive means score below 0.9.

Read-out in this test: UDP glucuronosyltransferase (UGT1A6), UGT1A6 (gene 54578)
As to the kind of experiment: LTEA_HepaRG_UGT1A6: Life Technologies and Expression Analysis (LTEA) Assay for UDP glucuronosyltransferase (UGT1A6) using HepaRG (AID 2283539). The following applies: mRNA level, 48 h; actives raise or lower the signal. Here is the method:
LTEA_HepaRG is a cell based, multiplexed-readout assay that uses HepaRG, a human liver cell line, with measurements taken at 48 hours after chemical dosing on a 96-well plate.LTEA_HepaRG_UGT1A6 is one of 102 assay component(s) measured in the LTEA HepaRG cell culture assay. It is a marker of NR mediated metabolism.Data from the assay component LTEA_HepaRG_UGT1A6 was analyzed into 1 endpoint. This assay endpoint, LTEA_HepaRG_UGT1A6, was analyzed with bidirectional fitting relative to DMSO as the negative control and baseline of activity. Using a type of inducible reporter, measures of mRNA induction for gain or loss-of-signal activity can be used to understand regulation of transcription factor activity. To generalize the intended target to other relatable targets, this assay endpoint is annotated to the transferase intended target family, where the subfamily is glucuronosyltransferase.
A total of 1060 chemcials from the ToxCast library were tested in eight-point concentration-response experiments. Cell culture and cytotoxicity assays were conducted at Thermo Fisher Scientific's Custom Services facility (Madison, WI). A single lot of human HepaRG cells (Thermo Fisher Scientific, Frederick, MD) was used for the cell culture experiments. 96-well format collagen type I coated plates of human HepaRG cells were prepared using established methods. Briefly, cryopreserved HepaRG cells were thawed, plated at a density of approximately 100,000 cells/well in HepaRG Thaw, Plate, and General Purpose media (HPRG770, Thermo Fisher Scientific), and incubated for 48 hours. 0.5% DMSO was selected as vehicle control to balance the requisite need of DMSO in HepaRG cultures to maintain differentiation (for example, baseline metabolism, proportions of hepatocytes vs. cholangiocytes), while enabling further hepatic receptor pathway activation (for example, PXR and CAR) in response to chemical exposure. 48 hours after plating, the culture medium was replaced with HepaRG Serum-Free Incudtion Media. Cells were exposed to each test chemical in duplicate and maintained in CO2 incubators for another 48 hours. Chemical plates were thawed to room temperature and 200x concentrations of treatment groups were prepared. 8-point conentration-reponse curves were made with the highest exposure at 100 uM, followed by half-log dilutions, all in 0.5% DMSO. Each test plate contained variouse controls, induction positive controls (1mM phenobarbital), cytotoxicity positive controls ([…] aflatoxin B1), vehicle controls (0.5% DMSO), and total lysis controls (0.5% DMSO). Cell morphology images were taken using an Essen IncuCyte FLR automated microscope, with six 96-well plates imaged in about 24 minutes. Images were captured and exported and JPEG files. Spent culture media was transfered to black-well plates for the LDH assay, and remaining media was sorted at -80 C for later use. Cells were treated with RLT buffer and frozen until shipped for gene expression analysis. Total RNA was isolated from the cell suspension in 75 uL of Buffer RLT (Qiagen, Germantown, MD 20874) by Quintiles/Expression Analysis (Durham, NC) using a custom isolation procedure. Total RNA from each plate well was transferred to a preamplification plate. Fluidigm's 96.96 Dynamic ArrayTM (Fluidigm, Amsterdam, the Netherlands) technology was used for gene expression analyses by quantitative reverse transcription polymerase chain reaction (qRT-PCR, performed by Quintiles/Expression Analysis, Durham, NC)89. Standard TaqManTM Assays (Applied Biosystems/ThermoFisher Scientific, Foster City, CA) were used to assess the expression of 93 genes selected based on their selectivity and sensitivity to important hepatic receptors known to be modulated by environmental chemicals; importance in human hepatocyte functionality; and hepatotoxicity. […]
Consider `Oc1ccc2ccc3cccc4ccc1c2c34`, for which the compound was classed as inactive.
On to `CCCSC(=O)N(CCC)CCC`, for which the result was inactive.
Consider `CCCCCCCCn1sccc1=O`, for which the concentration at half-maximal activity (AC50) was 81.3 µM (active).
Consider `Clc1ccc(C(c2ccc(Cl)cc2)C(Cl)(Cl)Cl)cc1`, for which the call was inactive.
`COc1cc(C=O)cc2c1[C@H](COC(N)=O)[C@]1(OC(C)=O)ON2C[C@H]2[C@@H]1N2C(C)=O`: the compound was called inactive.
On to `c1ccc2c(c1)-c1cccc3cccc-2c13`, for which the call was inactive.
Still for that read-out and setting: next, `COP(=S)(OC)SCN1C(=O)c2ccccc2C1=O`: “inactive”.
The same measure, in the same setting: in the case of `C1=Cc2cccc3cccc1c23` it was “inactive”.
On the same count and under the same terms, in the case of `CC(C)(C)OOC(C)(C)CCC(C)(C)OOC(C)(C)C` it was “inactive”; in that of `c1ccc2c(c1)oc1ccccc12`, “inactive”.
For the compound `CCCCCCCCOC(=O)c1ccc(C(=O)OCCCCCCCC)c(C(=O)OCCCCCCCC)c1`, the outcome was inactive.
Same read-out and setting: next, `c1ccc(C2CO2)cc1` (stereo not given): “inactive”; `CCC12COCN1COC2`: “inactive”.
Still for that read-out and setting: next, `CC(C)(O)c1cnn2c(-c3ccc(F)c(-c4c(F)cccc4C#N)c3)cnc2n1`: “inactive”; `Nc1ccc(Oc2ccc(N)cc2)cc1`: “inactive”.
Take `Cc1cc(N=Nc2ccccc2C)ccc1N`: the AC50 is 12.2 µM (active).
Consider `CN(C)C(=O)Nc1ccc(Cl)cc1`, for which the compound was classed as inactive.
Consider `CCCCCOC(=O)c1ccccc1C(=O)OCCCCC`, for which the outcome was inactive.
For `O=[N+]([O-])C(Br)(CO)CO`, the result was inactive.
For `Clc1ccc(Cl)c(Cl)c1`, the AC50 was 9.92 µM (active).
Regarding `Nc1ccc(Cl)cc1N`, the AC50 is 54.9 µM (active).
Still for that read-out and setting: next, `CCC[CH2][Sn]([Cl])([CH2]CCC)[CH2]CCC`: 12.6 µM (active).
Consider `CCNS(=O)(=O)C(F)(F)C(F)(F)C(F)(F)C(F)(F)C(F)(F)C(F)(F)C(F)(F)C(F)(F)F`, for which the outcome was inactive.
Still for that read-out and setting: next, `CS(=O)(=O)NC(=O)c1cc(Oc2ccc(C(F)(F)F)cc2Cl)ccc1[N+](=O)[O-]`: “inactive”; `Nc1ccc([N+](=O)[O-])cc1`: “inactive”.
On the same count and under the same terms, in the case of `O=Cc1ccco1` it was “inactive”; in that of `Nc1cc(Cl)cc(C(=O)O)c1Cl`, “inactive”; in that of `CCN(CC)CCO`, “inactive”.
For the compound `Nc1ccc(N=Nc2ccccc2)cc1`, the AC50 is 19.8 µM (active).
For `OCCCl`, the compound was called inactive.
Same read-out and setting: in the case of `CCCCC(CC)COC(=O)c1ccc(C(=O)OCC(CC)CCCC)c(C(=O)OCC(CC)CCCC)c1` (stereo not given) it was “inactive”.
The same measure, in the same setting: in the case of `C[C@]12C=CC3=C4CCC(=O)C=C4CC[C@H]3[C@@H]1CC[C@@H]2O` it was “inactive”; in that of `CN(C)[C@@H]1C(=O)C(C(N)=O)=C(O)[C@@]2(O)C(=O)C3=C(O)c4c(O)cccc4[C@@](C)(O)[C@H]3C[C@@H]12`, “inactive”.
On the same count and under the same terms, in the case of `CO[C@@H]1[C@H](OC(=O)NC(=O)CCl)CC[C@]2(CO2)[C@H]1[C@@]1(C)O[C@@H]1CC=C(C)C` it was “inactive”; in that of `CC(C)N(Cc1ccccc1)C(=O)C(C)(C)C`, “inactive”.
Turning to `O=C1CCCO1`, the AC50 was 50 µM (active).
Turning to `C[N+](C)(C)CC1CO1` (stereo not given), the call was inactive.
Same read-out and setting: next, `Clc1ccccc1Cl`: “inactive”.
On the same count and under the same terms, next, `[O-][Cl+]O`: “inactive”; `O=C(O)C1C2CCC(O2)C1C(=O)O` (stereo not given): “inactive”.
